Measurements as given in PubChem BioAssay (EPA / NIEHS).
Records with an inconclusive call do not appear. Calls of active or inactive are those of the source. How the source made its calls: active means hit-call score of the fitted dose curve at least 0.9, where 1 is the maximum; inconclusive means response in the unintended direction; inactive means score below 0.9.

The compounds below were run on xenobiotic metabolism (CYP1A1), CYP1A1 (gene 1543) (assay: CLD_CYP1A1_24hr: CellzDirect (CLD) Gene Expression Assay for xenobiotic metabolism (CYP1A1) at 24 hours (AID 2283673)).
Procedure: CLD_24hr is a cell-based, multiplexed-readout assay that uses hepatocyte, a human liver primary cell, with measurements taken at 24 hours after chemical dosing in a 96-well plate.CLD_CYP1A1_24hr is one of 16 assay component(s) measured or calculated from the CLD_24hr assay. It is designed to make measurements of mRNA induction, a form of inducible reporter, as detected with chemiluminescence signals by Quantitative Nuclease Protection Assay (qNPA) technology.Data from the assay component CLD_CYP1A1_24hr was analyzed at the endpoint, CLD_CYP1A1_24hr, in the positive analysis fitting direction relative to DMSO as the negative control and baseline of activity. Using a type of inducible reporter, gain-of-signal activity can be used to understand changes in the reporter gene as they relate to the gene CYP1A1. Furthermore, this assay endpoint can be referred to as a primary readout. To generalize the intended target to other relatable targets, this assay endpoint is annotated to the cyp intended target family, where subfamily is xenobiotic metabolism.
Human hepatocyte cultures were treated daily for two consecutive days with fresh dosing solutions containing appropriate concentrations of the 320 ToxCast chemicals (chemical identities were blinded to CellzDirect and other ToxCast collaborators), vehicle control (0.2% DMSO), and positive control inducers as summarized in Table 1. Due to the large number of treatment groups and chemicals examined, the ToxCast chemicals were divided into two groups (spanning two independent cultures of hepatocytes from separate donor preparations (Hu778: ToxCast plates 1 and 2; Hu776: ToxCast plates 3 and 4). Each preparation of human hepatocyte cultures was treated with respective vehicle control, medium only control, set of six positive controls/reference chemicals for the five hepatic receptor pathways, and a subset of eight of the ToxCast chemicals (indoxacarb, pyrithiobac-sodium, norflurazon, cyhalofop-butyl, methomyl, thiram, acetochlor, and propiconazole). These replicate data, coupled with internal replicates designed within the blinded ToxCast chemical library, provided additional data to evaluate interindividual differences between hepatocyte preparations and their potential impact on chemical profiles.Cell morphology and integrity were evaluated using phase-contrast microscopy as an indicator of hepatocyte cell health (Tyson & Green, 1987). Cultures for each treatment group (i.e., media, vehicle [0.2% DMSO], positive control inducers [multiple concentrations], and the ToxCast chemicals [multiple concentrations]) were observed and cell morphology was assessed relative to vehicle control cultures at each harvest time point (0, 6, 24, or 48 h). […] Images were evaluated at the conclusion of the study to assess changes in cell integrity and account for the effects of chemical exposure on uncharacteristic changes in concentration-dependent gene expression profiles. The results from these determinations of apparent cytotoxicity were annotated (yes/no) alongside the corresponding qNPA data for reference.At the conclusion of each treatment period, hepatocyte cultures (96-well) were washed with 1 volume of HBSS, lysed by addition of 25 ul ArrayPlate lysis buffer (HTG, Tucson, AZ), and 70 ul/well of Denaturation Oil, denatured by incubation at 95C for 10 min, and frozen at approximately -70C until analysis by nuclease protection assay (qNPA) (Roberts et al., 2007). For qNPA analysis, cell lysates were thawed at 50C for approximately 30 min, qNPA probes were added, and samples were incubated at 95C for 10 min to begin the detection process by denaturing the target RNA, dissociating the duplexes and secondary structure hybridization. At the conclusion of the hybridization period, S1 nuclease reagent was added to each sample to digest all nonprotected nucleotides at 50C for 60-90 min. […]
In the case of `CCOC(=O)COc1cc(-c2nn(C)c(OC(F)F)c2Cl)c(F)cc1Cl`, the outcome was “inactive”. For `Cc1nn(-c2cc(NS(C)(=O)=O)c(Cl)cc2Cl)c(=O)n1C(F)F`, the outcome was “inactive”. In the case of `O=[N+]([O-])c1cc(C(F)(F)F)c(Cl)c([N+](=O)[O-])c1Nc1ncc(C(F)(F)F)cc1Cl`, the AC50 was 0.485 µM (active). With `CC(C)N(C(=O)SCC(Cl)=C(Cl)Cl)C(C)C` the outcome was “inactive”. With `CNC(=O)ON=C(C)SC` the outcome was “inactive”. With `CCCSP(=O)(OCC)Oc1ccc(Br)cc1Cl` (stereo not given) the AC50 was 20 µM (active). `Nc1c(Cl)cc([N+](=O)[O-])cc1Cl` was tested, and the AC50 was 9.35 µM (active). For `CC(COc1ccc(Oc2ccccc2)cc1)Oc1ccccn1` (stereo not given), the outcome was “inactive”. `CC(Oc1cccc(Cl)c1)C(=O)O` (stereo not given) was tested, and the outcome was “inactive”. With `C#CCC1=C(C)C(OC(=O)C2C(C=C(C)C)C2(C)C)CC1=O` (stereo not given) the AC50 was 20 µM (active). For `CC(C)[C@H](C(=O)O[C@H](C#N)c1cccc(Oc2ccccc2)c1)c1ccc(Cl)cc1`, the outcome was “inactive”. For `COP(=O)(OC)OC(Br)C(Cl)(Cl)Br` (stereo not given), the outcome was “inactive”. In the case of `CCOP(=O)(OCC)Oc1cc(C)nc(C(C)C)n1`, the outcome was “inactive”. With `C=C(C)[C@H]1Cc2c(ccc3c2O[C@@H]2COc4cc(OC)c(OC)cc4[C@@H]2C3=O)O1` the AC50 was 3.38 µM (active). With `CCNc1nc(Cl)nc(NC(C)(C)C#N)n1` the outcome was “inactive”. In the case of `CC1=NNC(=O)N(/N=C/c2cccnc2)C1`, the AC50 was 4.96 µM (active). `CCCCN(CC)c1c([N+](=O)[O-])cc(C(F)(F)F)cc1[N+](=O)[O-]` was tested, and the AC50 was 8.49 µM (active). For `CNc1cnn(-c2cccc(C(F)(F)F)c2)c(=O)c1Cl`, the AC50 was 5.85 µM (active). For `CCCCSP(=O)(SCCCC)SCCCC`, the AC50 was 4.53 µM (active). With `Cc1cc(C2CC2)nc(Nc2ccccc2)n1` the AC50 was 29.9 µM (active). For `CSC1=N[C@@](C)(c2ccccc2)C(=O)N1Nc1ccccc1`, the AC50 was 3 µM (active). `CC(C)=CC1C(C(=O)OCN2C(=O)C3=C(CCCC3)C2=O)C1(C)C` (stereo not given) was tested, and the outcome was “inactive”. With `CC(C1CC1)C(O)(Cn1cncn1)c1ccc(Cl)cc1` (stereo not given) the AC50 was 11.9 µM (active). In the case of `CON=C(C(=O)OC)c1ccccc1CON=C(C)c1cccc(C(F)(F)F)c1`, the outcome was “inactive”. With `Nc1nc(N)nc(NC2CC2)n1` the outcome was “inactive”. `CCCOc1nn(C(=O)NS(=O)(=O)c2ccccc2C(=O)OC)c(=O)n1C` was tested, and the outcome was “inactive”. With `C[Si](Cn1cncn1)(c1ccc(F)cc1)c1ccc(F)cc1` the AC50 was 2.21 µM (active). With `CCCOCC(=Nc1ccc(Cl)cc1C(F)(F)F)n1ccnc1` the AC50 was 2.36 µM (active). For `CCC(CC)Nc1c([N+](=O)[O-])cc(C)c(C)c1[N+](=O)[O-]`, the AC50 was 20 µM (active). In the case of `CCc1cccc(CC)c1N(COC)C(=O)CCl`, the AC50 was 3.06 µM (active). For `CCOP(=O)(SC(C)CC)N1CCSC1=O` (stereo not given), the outcome was “inactive”. `CN1COCN(Cc2cnc(Cl)s2)C1=N[N+](=O)[O-]` was tested, and the outcome was “inactive”. With `FC(F)C(F)(F)OCC(Cn1cncn1)c1ccc(Cl)cc1Cl` (stereo not given) the AC50 was 5.2 µM (active). In the case of `CCOP(=S)(OCC)Oc1ccc2c(C)c(Cl)c(=O)oc2c1`, the AC50 was 1.89 µM (active). With `CCCSP(=O)(OCC)SCCC` the AC50 was 2.42 µM (active). For `CN(C)C(=O)Nc1cccc(C(F)(F)F)c1`, the AC50 was 2.41 µM (active). In the case of `CSc1nc(NC(C)C)nc(NC(C)C)n1`, the AC50 was 6.14 µM (active). For `CCOP(=S)(OCC)OC(Cl)C(Cl)(Cl)Cl` (stereo not given), the AC50 was 4.46 µM (active). In the case of `CC[C@H](C)[C@H]1O[C@]2(C=C[C@@H]1C)C[C@@H]1C[C@@H](C/C=C(\C)[C@@H](O[C@H]3C[C@H](OC)[C@@H](O[C@H]4C[C@H](OC)[C@@H](NC)[C@H](C)O4)[C@H](C)O3)[C@@H](C)/C=C/C=C3\CO[C@@H]4[C@H](O)C(C)=C[C@@H](C(=O)O1)[C@]34O)O2`, the outcome was “inactive”. For `CCOC(=O)CC(SP(=O)(OC)OC)C(=O)OCC` (stereo not given), the AC50 was 5.29 µM (active).
